Among the data in PubChem BioAssay (Tox21) are Potency values, retold here.

Molecules are shown by their SMILES. Results filed as inconclusive are left out. Where a call stands in place of a potency, no number is given. Activity calls are given as the source filed them. Unless noted, calls follow the shape of the dose curve; as a rule, active = well fitted curve in the direction sought with a large enough effect in the repeat runs; inconclusive = weak or mixed curves; inactive = no such curve, though single readings can be large; an effect the other way counts as inactive or inconclusive. Positions of bridges follow the written chain, without caps; N, C: chain ends. Non-standard residues stand in square brackets, D forms with d. Residues, ends and D or L forms follow the SMILES beside them. ξ: configuration not given here. *: point of attachment. d(aThr) = C[C@@H](O)[C@@H](N)C(=O)O; ξThr(3R) = C[C@@H](O)C(N)C(=O)O; X3 = CC[C@@H](C)CCCCC(=O)*; dDab = NCC[C@@H](N)C(=O)O

The first assay can be described thus: qHTS assay for small molecule disruptors of the mitochondrial membrane potential - cell viability (AID 720634; calls by dose curve;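 also: human HepG2 liver cancer cells; nearly all actives have a fitted effect of over 20% in size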). The following applies: HepG2 viability, ATP luminescence (CellTiter-Glo), 1 h; series mostly up to 83.2 µM. The method, boiled down:
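HepG2 cells seeded overnight at 37 C, then exposed to compound or DMSO for 1 hr at 37 C, 5% CO2. m-MPI dye added, then CellTiter-Glo for 30 min at room temperature; viability read as ATP luminescence.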
As to `CCC(=O)NS(=O)(=O)c1ccc(-c2c(-c3ccccc3)noc2C)cc1`, the Potency result was “inactive”.

For the molecule `O=C1NCCN1c1ncc([N+](=O)[O-])s1`, the Potency result was “inactive”.

As for `CCC(=O)NCCC1CCc2ccc3c(c21)CCO3` (centres undefined), the Potency result was “inactive”.

For `CN1CCN(C2=Nc3ccccc3Cc3ccccc32)CC1`, the Potency entry was “inactive”.

For the molecule `CCCCCCCCCCCCCCCC(=O)O[C@@H]1CC(C)=C(/C=C/C(C)=C/C=C/C(C)=C/C=C/C=C(C)/C=C/C=C(C)/C=C/C2=C(C)C[C@@H](OC(=O)CCCCCCCCCCCCCCC)CC2(C)C)C(C)(C)C1`, the Potency result was “inactive”.

`Cc1ccc(S(=O)(=O)NC(=O)N[C@@H](C)Cc2ccccc2)cc1`: the Potency result is “inactive”.

`O=C(O)c1cc(N=Nc2ccc(O)c(C(=O)O)c2)ccc1O`: the Potency result was “inactive”.

The next assay in a line: qHTS assay for small molecule disruptors of the mitochondrial membrane potential (AID 720635). Also: potency is read from the fitted curve at half-maximal effect. The following applies: HepG2 mitochondrial membrane potential, Mito-MPS dye ratio; series mostly up to 83.2 µM. In a few lines: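 HepG2 cells exposed to compound 1 hr at 37C, then Mito-MPS dye 30 min. Ratio read of aggregate (540/590 nm) versus monomer (490/535 nm) fluorescence.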
On to `COc1ccc(C2NC(=S)N3C(c4ccc(OC)c(OC)c4)NC(=S)N23)cc1OC` (centres undefined), for which the Potency result was “inactive”.

`C[C@@H]1CCC2[C@@H](C)[C@@H](O)O[C@@H]3O[C@@]4(C)CC[C@@H]1[C@@]23OO4` (some centres undefined): the Potency entry is “inactive”.

For the molecule `CCOC(=O)[C@H](CS)NCCN[C@@H](CS)C(=O)OCC`, the Potency entry is “inactive”.

On to `CC1(C)S[C@@H]2[C@H](NC(=O)[C@H](NC(=O)N3CCN(S(C)(=O)=O)C3=O)c3ccccc3)C(=O)N2[C@H]1C(=O)O`, for which the Potency entry is “inactive”.

Consider `Cn1c(O)c(N=NC(N)=S)c2ccccc21`, for which the Potency was 4.95 µM (active).

For `NCCC(=O)[N-][C@@H](Cc1cnc[nH]1)C(=O)O.[Zn]`, the Potency entry is “inactive”.

With `C#C[C@]1(O)CC[C@H]2[C@@H]3CCC4=CCCC[C@@H]4[C@H]3C(=C)C[C@@]21CC`, the Potency was 21.1 µM (active).

As for `CC[C@@H](C)CCCCC(=O)N[C@H](CCN)C(=O)N[C@@H](C(=O)N[C@H](CCN)C(=O)N[C@@H]1CCNC(=O)C([C@@H](C)O)NC(=O)[C@@H](CCN)NC(=O)[C@@H](CCN)NC(=O)[C@@H](CC(C)C)NC(=O)[C@@H](Cc2ccccc2)NC(=O)[C@@H](CCN)NC1=O)[C@@H](C)O` (stereo partly drawn) (X3-[dDab][d(aThr)][dDab][dDab][dDab][dF][dL][dDab][dDab][ξThr(3R)]; lactam 4-C), the Potency result is “inactive”.

Regarding `CCC(=O)Oc1ccc2c(c1)CC[C@@H]1[C@@H]2CC[C@]2(C)[C@@H](OC(=O)CC)CC[C@@H]12`, the Potency entry is “inactive”.

Regarding `CN[C@@H]1[C@@H](O)[C@@H](O[C@@H]2[C@@H](O)[C@H](OC3OC(CN)=CCC3N)[C@@H](N)C[C@H]2N)OC[C@]1(C)O` (some centres undefined), the Potency entry was “inactive”.

Turning to `CCC[C@@H]1C[C@@H](C(=O)N[C@@H]([C@H]2O[C@H](SC)[C@H](O)[C@@H](O)[C@H]2O)[C@H](C)Cl)N(C)C1`, the Potency entry was “inactive”.

Consider `CCC[C@@]1(CCc2ccccc2)CC(O)=C([C@H](CC)c2cccc(NS(=O)(=O)c3ccc(C(F)(F)F)cn3)c2)C(=O)O1`, for which the Potency was 23.7 µM (active).

With `CCCCCCC(=O)O[C@H]1CC[C@H]2[C@@H]3CCc4cc(O)ccc4[C@H]3CC[C@]12C`, the Potency is 11.9 µM (active).

Turning to `CCC(=O)OCC(=O)[C@@]1(OC(=O)CC)[C@@H](C)C[C@H]2[C@@H]3CCC4=CC(=O)C=C[C@]4(C)[C@@]3(F)[C@@H](O)C[C@@]21C`, the Potency is 23.7 µM (active).

Regarding `C=C1C(=C/C=C2\CCC[C@]3(C)[C@@H]([C@H](C)CCCC(C)(C)O)CC[C@@H]23)C[C@@H](O)C[C@@H]1O`, the Potency was 10.6 µM (active).

Regarding `CC[C@]1(O)CC2CN(CCc3c([nH]c4ccccc34)[C@@](C(=O)OC)(c3cc4c(cc3OC)N(C)[C@H]3[C@@](O)(C(N)=O)[C@H](O)[C@]5(CC)C=CCN6CC[C@]43[C@@H]65)C2)C1` (some centres undefined), the Potency is 10.6 µM (active).

With `CCCCCCCCCCCCCCCC(=O)O[C@@H]1CC(C)=C(/C=C/C(C)=C/C=C/C(C)=C/C=C/C=C(C)/C=C/C=C(C)/C=C/C2=C(C)C[C@@H](OC(=O)CCCCCCCCCCCCCCC)CC2(C)C)C(C)(C)C1`, the Potency entry was “inactive”.

For the molecule `O=C(Nc1ccc(Br)cc1)c1cc(Br)c(Br)s1`, the Potency was 0.668 µM (active).

As for `Cc1ccc(S(=O)(=O)NC(=O)N[C@@H](C)Cc2ccccc2)cc1`, the Potency entry was “inactive”.

For the molecule `O=C(O)c1cc(N=Nc2ccc(O)c(C(=O)O)c2)ccc1O`, the Potency entry was “inactive”.

The next assay is described as follows: qHTS assay to test for compound auto fluorescence at 590 nm (red) in HepG2 cells (AID 720674). The following applies: HepG2 autofluorescence, red 540/590 nm, 1 h; series mostly up to 46 µM. The method, boiled down:
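Fluorescence at 590 nm emission following 540 nm excitation was recorded from HepG2 wells one hour after compound transfer, with DMSO-only wells as vehicle and Rose Bengal sodium equivalency as the scale.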
Regarding `Cc1cc(O)c2c(c1)O[C@@]1(C)CC[C@H]3C(C)(C)CCCC34CO[C@@H]2[C@H]41` (some centres undefined), the Potency result is “inactive”.

As for `COc1ccc(C2NC(=S)N3C(c4ccc(OC)c(OC)c4)NC(=S)N23)cc1OC` (centres undefined), the Potency entry is “inactive”.

As for `CC(CN(C)C)CN1c2ccccc2Sc2ccc(C(F)(F)F)cc21` (centres undefined), the Potency entry was “inactive”.

Regarding `C[C@@H]1CCC2[C@@H](C)[C@@H](O)O[C@@H]3O[C@@]4(C)CC[C@@H]1[C@@]23OO4` (some centres undefined), the Potency result was “inactive”.

Take `CCc1ccc2c(c1)N(CC(C)CN(C)C)c1ccccc1S2` (centres undefined): the Potency entry is “inactive”.

As to `CCCCCCCCCCCCCCCCCC[N+](C)(C)CCC[Si](OC)(OC)OC`, the Potency result was “inactive”.

In the case of `CCOC(=O)[C@H](CS)NCCN[C@@H](CS)C(=O)OCC`, the Potency result was “inactive”.

`CC1(C)S[C@@H]2[C@H](NC(=O)[C@H](NC(=O)N3CCN(S(C)(=O)=O)C3=O)c3ccccc3)C(=O)N2[C@H]1C(=O)O`: the Potency result was “inactive”.

Consider `Cn1c(O)c(N=NC(N)=S)c2ccccc21`, for which the Potency result is “inactive”.

On to `CC1=C[C@H](O)CC(C)(C)[C@H]1/C=C/C(C)=C/C=C/C(C)=C/C=C/C=C(C)/C=C/C=C(C)/C=C/C1=C(C)C[C@@H](O)CC1(C)C`, for which the Potency result is “inactive”.

Turning to `NCCC(=O)[N-][C@@H](Cc1cnc[nH]1)C(=O)O.[Zn]`, the Potency result was “inactive”.

With `C#C[C@]1(O)CC[C@H]2[C@@H]3CCC4=CCCC[C@@H]4[C@H]3C(=C)C[C@@]21CC`, the Potency result was “inactive”.

Regarding `C=C1C(=C/C=C2\CCC[C@]3(C)[C@@H]([C@H](C)/C=C/[C@H](C)C(C)C)CC[C@@H]23)C[C@@H](O)C[C@@H]1O`, the Potency entry was “inactive”.

For `CC(=O)[C@@]1(O)CC[C@H]2[C@@H]3C=C(Cl)C4=CC(=O)CC[C@]4(C)[C@H]3CC[C@@]21C`, the Potency entry is “inactive”.

Regarding `CC[C@@H](C)CCCCC(=O)N[C@H](CCN)C(=O)N[C@@H](C(=O)N[C@H](CCN)C(=O)N[C@@H]1CCNC(=O)C([C@@H](C)O)NC(=O)[C@@H](CCN)NC(=O)[C@@H](CCN)NC(=O)[C@@H](CC(C)C)NC(=O)[C@@H](Cc2ccccc2)NC(=O)[C@@H](CCN)NC1=O)[C@@H](C)O` (stereo partly drawn) (X3-[dDab][d(aThr)][dDab][dDab][dDab][dF][dL][dDab][dDab][ξThr(3R)]; lactam 4-C), the Potency result was “inactive”.

`COc1ccccc1N1CCN(CCCC(=O)c2ccc(F)cc2)CC1`: the Potency entry was “inactive”.

On to `CCC(=O)Oc1ccc2c(c1)CC[C@@H]1[C@@H]2CC[C@]2(C)[C@@H](OC(=O)CC)CC[C@@H]12`, for which the Potency result is “inactive”.

Consider `CC(=O)Oc1cc(C)c(OC(C)=O)c2ccccc12`, for which the Potency entry is “inactive”.

In the case of `CC(C)(C)NC(=O)[C@H]1CC[C@H]2[C@@H]3CC=C4C=C(C(=O)O)CC[C@]4(C)[C@H]3CC[C@]12C`, the Potency result is “inactive”.

Consider `Clc1ccc(COC(Cn2ccnc2)c2ccc(Cl)cc2Cl)c(Cl)c1` (centres undefined), for which the Potency entry was “inactive”.

Take `CCCCC[C@H](O)/C=C/[C@H]1[C@H](O)CC(=O)[C@@H]1CCCCCCC(=O)O`: the Potency entry is “inactive”.

Turning to `CCOC(=O)C1=C(COCCN)NC(C)=C(C(=O)OC)C1c1ccccc1Cl` (centres undefined), the Potency result was “inactive”.

Turning to `CN1CCN(CCCN2c3ccccc3Sc3ccccc32)CC1`, the Potency entry is “inactive”.

With `CN[C@@H]1[C@@H](O)[C@@H](O[C@@H]2[C@@H](O)[C@H](OC3OC(CN)=CCC3N)[C@@H](N)C[C@H]2N)OC[C@]1(C)O` (some centres undefined), the Potency entry was “inactive”.

On to `CCC[C@@H]1C[C@@H](C(=O)N[C@@H]([C@H]2O[C@H](SC)[C@H](O)[C@@H](O)[C@H]2O)[C@H](C)Cl)N(C)C1`, for which the Potency entry was “inactive”.

For the molecule `CCC[C@@]1(CCc2ccccc2)CC(O)=C([C@H](CC)c2cccc(NS(=O)(=O)c3ccc(C(F)(F)F)cn3)c2)C(=O)O1`, the Potency result was “inactive”.

For the molecule `CCCCCCC(=O)O[C@H]1CC[C@H]2[C@@H]3CCc4cc(O)ccc4[C@H]3CC[C@]12C`, the Potency result is “inactive”.

In the case of `CCC(=O)OCC(=O)[C@@]1(OC(=O)CC)[C@@H](C)C[C@H]2[C@@H]3CCC4=CC(=O)C=C[C@]4(C)[C@@]3(F)[C@@H](O)C[C@@]21C`, the Potency entry is “inactive”.

Consider `CCCC1([C@H](O)C/C=C/[C@H]2[C@H](O)CC(=O)[C@@H]2CCCCCCC(=O)OC)CCC1`, for which the Potency entry is “inactive”.

Turning to `C=C1C(=C/C=C2\CCC[C@]3(C)[C@@H]([C@H](C)CCCC(C)(C)O)CC[C@@H]23)C[C@@H](O)C[C@@H]1O`, the Potency entry is “inactive”.

On to `CC[C@]1(O)CC2CN(CCc3c([nH]c4ccccc34)[C@@](C(=O)OC)(c3cc4c(cc3OC)N(C)[C@H]3[C@@](O)(C(N)=O)[C@H](O)[C@]5(CC)C=CCN6CC[C@]43[C@@H]65)C2)C1` (some centres undefined), for which the Potency entry was “inactive”.

For the molecule `CCC(=O)NS(=O)(=O)c1ccc(-c2c(-c3ccccc3)noc2C)cc1`, the Potency entry is “inactive”.

For the molecule `O=C1NCCN1c1ncc([N+](=O)[O-])s1`, the Potency result is “inactive”.

In the case of `CCC(=O)NCCC1CCc2ccc3c(c21)CCO3` (centres undefined), the Potency entry is “inactive”.

Regarding `CN1CCN(C2=Nc3ccccc3Cc3ccccc32)CC1`, the Potency entry was “inactive”.

For `Cc1ccc(S(=O)(=O)NC(=O)N[C@@H](C)Cc2ccccc2)cc1`, the Potency result is “inactive”.

On to `O=C(O)c1cc(N=Nc2ccc(O)c(C(=O)O)c2)ccc1O`, for which the Potency result is “inactive”.
